{"source": "PubChem BioAssay (NCATS)", "note": "“And” between values parts separate entries of the source, which are not always exact repeats. Equal values may be shown once. Results filed as inconclusive are left out. Unmarked numbers belong to inactive results. The source made the active and inactive calls. Calls follow the shape of the dose curve; as a rule, active = well fitted activation curve with a large enough effect in the signal ratio (not every such curve was filed as active); inconclusive = small, poorly fitted or top-dose-only effect, or a change in a side signal; inactive = flat fitted curve, though single readings scatter; the % refers to the signal ratio. Potency is read from the fitted curve at half-maximal effect.", "data": [{"assay": "qHTS assay for small molecule activators of the p53 signaling pathway (AID 651743); as to activation: series mostly up to about 92 µM; % of control where 0% means no effect", "settings": "HCT-116 p53RE-bla, beta-lactamase FRET ratio, 16 h; activation: hits give high values", "description": "National Center for Advancing Translational Sciences [NCATS] NIH Chemical Genomics Center [NCGC] U.S. Environmental Protection Agency [EPA] National Institutes of Environmental Health Sciences [NIEHS] National Toxicology Program [NTP] Assay Overview: p53, a tumor suppressor protein, is activated following cellular insult, including DNA damage and other cellular stresses. The activation of p53 regulates cell fate by inducing DNA repair, cell cycle arrest, apoptosis, or cellular senescence. The activation of p53, therefore, is a good indicator of DNA damage and other cellular stresses. The CellSensor p53RE-bla HCT-116 cell line (Invitrogen) contains a stably integrated beta-lactamase reporter gene under control of the p53 response elements. The activation of the report gene under culture conditions can be detected by fluorescence intensity. This cell line can be used to screen chemicals in a 1536-well plate format and to identify agonists that activate p53 signaling pathway.\nAssay Protocol Summary: The p53RE-bla cells were dispensed at 4,000 cells/5 ul/well in 1536-well black wall/clear bottom plates using a Multidrop dispenser. After the assay plates were incubated at a 37 C/5% CO2 incubator for 5 hours, 23 nL of compounds dissolved in DMSO, positive controls or DMSO only was transferred to the assay plate by a pin tool. The plates were incubated at 37 C for 16 hours. After 1 uL of LiveBLAzer B/G FRET substrate was added using a Flying Reagent Dispenser, the plates were incubated at room temperature for 2 hours, and fluorescence intensity was measured by an Envision plate reader.", "values": [{"compound": "CCC1(c2ccccc2)C(=O)NCNC1=O", "activation": "-3.22% and -3.23%"}, {"compound": "Nc1ccn([C@H]2CC[C@@H](CO)O2)c(=O)n1", "activation": "-0.413% and 2.91%"}, {"compound": "Cn1c(=O)c2[nH]cnc2n(C)c1=O", "activation": "0.514%"}, {"compound": "O=C(CCCN1CCC(O)(c2ccc(Cl)cc2)CC1)c1ccc(F)cc1", "activation": "0.976%"}, {"compound": "NCCS(=O)(=O)O", "activation": "-1.87%"}, {"compound": "O=C(Nc1ccc([N+](=O)[O-])cc1Cl)c1cc(Cl)ccc1O", "Potency": "891 nM (active)"}, {"compound": "CC(C)Cc1ccc(C(C)C(=O)O)cc1", "note": "(stereo not drawn)", "activation": "-2.52%"}, {"compound": "Cn1c(=O)c2c(ncn2C)n(C)c1=O", "activation": "-3.61% and -3.49%"}, {"compound": "Nc1c2c(nc3ccccc13)CCCC2", "activation": "1%"}, {"compound": "C[C@](N)(Cc1ccc(O)c(O)c1)C(=O)O", "activation": "-5.22%"}, {"compound": "NS(=O)(=O)c1cc2c(cc1Cl)NCNS2(=O)=O", "activation": "-0.393% and 4.88%"}, {"compound": "O=c1c(-c2ccc(O)cc2)coc2cc(O)cc(O)c12", "activation": "12.7% and 14.1%"}, {"compound": "CC(C)(Oc1ccc(C2CC2(Cl)Cl)cc1)C(=O)O", "note": "(stereo not drawn)", "activation": "-1.02%"}, {"compound": "COc1ccc2c(c1)c(CC(=O)O)c(C)n2C(=O)c1ccc(Cl)cc1", "activation": "-7.78% and -10.3%"}, {"compound": "COc1ccc2[nH]cc(CCNC(C)=O)c2c1", "activation": "-4% and -3.68% and -2.3%"}, {"compound": "COc1ccc(CCN(C)CCCC(C#N)(c2ccc(OC)c(OC)c2)C(C)C)cc1OC", "note": "(stereo not drawn)", "activation": "-2.6%"}, {"compound": "CCOC(=O)C(C)(C)Oc1ccc(Cl)cc1", "activation": "3.33%"}, {"compound": "Cc1cn([C@H]2C[C@H](N=[N+]=[N-])[C@@H](CO)O2)c(=O)[nH]c1=O", "activation": "7.41% and -3.71%"}]}]}
